Laboratory results taken from PubChem BioAssay (NCI).
Compounds without any hit were thinned out: in the full panel of roughly 79,000, 15% have a hit. The source made the active and inactive calls. No stated cut-off is given here; in the data, active means growth inhibition above about 70%; inactive means the rest.

Columns and labels:
[1] = NCI Yeast Anticancer Drug Screen. Data for the rad14 strain (AID 159);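 further: 0% = growth of vehicle-treated control cultures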; details: S. cerevisiae rad14 strain growth inhibition, hits give high values
Summary of the method: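 DNA repair-defective yeast, compound-exposed; % growth inhibition derived by comparison with vehicle-treated controls.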

[2] = NCI Yeast Anticancer Drug Screen. Data for the sgs1 mgt1 strain (AID 161);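 further: 0% = growth of cultures given vehicle only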; details: S. cerevisiae sgs1 mgt1 strain, hits give high values
Summary of the method: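 Yeast cells carrying a defined DNA-repair defect were exposed to test compounds. Growth inhibition was measured relative to vehicle-treated controls.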

[3] = NCI Yeast Anticancer Drug Screen. Data for the CLN2oe strain (AID 163);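 further: 0% = growth of vehicle-only control cultures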; details: S. cerevisiae CLN2oe strain, hits give high values
Summary of the method: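 Values reflect how much compound exposure reduced yeast growth, referenced to vehicle-exposed cells. Assay organism is a strain with a defined genetic change affecting cell-cycle control.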

[4] = NCI Yeast Anticancer Drug Screen. Data for the cln2 rad14 strain (AID 165);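 further: 0% = growth equal to vehicle treated cultures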; details: S. cerevisiae cln2 rad14 strain, hits give high values
Summary of the method: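 Relative to vehicle controls, growth inhibition of compound-treated cln2 rad14 yeast was recorded.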

[5] = NCI Yeast Anticancer Drug Screen. Data for the bub3 strain (AID 167); details: S. cerevisiae bub3 mutant strain, hits give high values
Summary of the method: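 In this screen, a yeast mutant lacking normal mitotic checkpoint function is challenged with compound. Relative growth versus vehicle gives the inhibition value.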

[6] = NCI Yeast Anticancer Drug Screen. Data for the wt2 strain (AID 169);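 further: 0% = growth of vehicle-treated yeast cultures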; details: S. cerevisiae wt2 strain growth inhibition, hits give high values
Summary of the method: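 Values express reduction in yeast growth under compound treatment, referenced to vehicle-treated cells.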

[7] = NCI Yeast Anticancer Drug Screen. Data for the mlh1 strain (AID 171);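 further: 0% = growth of vehicle-treated control cultures of the same strain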; details: S. cerevisiae mlh1 strain growth inhibition, hits give high values
Summary of the method: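 Steps: expose the defined-mutant yeast strain to compound; expose a parallel culture to vehicle; measure growth; express compound effect as inhibition relative to the vehicle culture.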

[8] = NCI Yeast Anticancer Drug Screen. Data for the mlh1 rad18 strain (AID 175); details: S. cerevisiae mlh1 rad18 strain growth inhibition, hits give high values
Summary of the method: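 Test agents were incubated with a yeast strain of defined genotype (DNA damage repair defect). Inhibition of growth was derived by comparison with vehicle-exposed cultures.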

[9] = NCI Yeast Anticancer Drug Screen. Data for the rad18 strain (AID 177); details: S. cerevisiae rad18 mutant growth inhibition, hits give high values
Summary of the method: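 A genetically defined yeast mutant impaired in DNA damage repair was treated with test compounds, then its growth was measured against cultures receiving vehicle alone.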

[10] = NCI Yeast Anticancer Drug Screen. Data for the rad52 strain (AID 147);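 further: 0% = growth of vehicle-treated control cultures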; details: S. cerevisiae rad52 mutant growth inhibition, hits give high values
Summary of the method: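 Screen used a yeast mutant impaired in DNA repair. After compound exposure, growth was measured. Values reflect inhibition compared with vehicle-treated cells.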

[11] = NCI Yeast Anticancer Drug Screen. Data for the wt1 strain (AID 149);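 further: 0% = growth of vehicle-treated wt1 cultures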; details: S. cerevisiae wt1 strain (SPY 50644) growth inhibition, hits give high values
Summary of the method: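 wt1 strain grown with compound or vehicle; inhibition taken from the growth difference.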

[12] = NCI Yeast Anticancer Drug Screen. Data for the rad50EPP+ strain (AID 151);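 further: 0% = growth of vehicle-treated control cultures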; details: S. cerevisiae rad50 mutant strain, hits give high values
Summary of the method: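 Exposing the rad50EPP+ strain to each compound, growth was compared with vehicle-only cultures to give inhibition.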

[13] = NCI Yeast Anticancer Drug Screen. Data for the rad50 strain (AID 155);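 further: 0% = growth of vehicle-only cultures of the same strain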; details: S. cerevisiae rad50 strain growth inhibition, hits give high values
Summary of the method: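 DNA repair mutant yeast, compound exposure, growth read-out; inhibition is taken relative to vehicle.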

[14] = NCI Yeast Anticancer Drug Screen. Data for the mec2-1 strain (AID 157); details: S. cerevisiae mec2-1 strain, hits give high values
Summary of the method: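 Readout is yeast growth inhibition, normalised to vehicle-treated controls, in the mec2-1 strain exposed to compound.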

[15] = NCI Yeast Anticancer Drug Screen. Data for the sgs1 strain (AID 173);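 further: 0% = growth of vehicle-only control cultures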; details: S. cerevisiae sgs1 mutant, hits give high values
Summary of the method: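 Treat defined-mutant yeast with compound; measure growth; calculate inhibition relative to vehicle-treated cells.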

[16] = at 5.0 µM (retest, dose inferred, filed as 0.5)
[17] = at 50.0 µM (retest, dose inferred, filed as 5.0)

Measured: growth inhibition

O=C1C(=C2CCCC2)CCC1CN1CCCCC1 (stereo not drawn)
active: [1]; at 100.0 µM 94% | [3]; at 100.0 µM 91% | [5]; at 33.0 µM 81% | [5]; [17] 80% | [5]; at 100.0 µM 97% | [6]; at 100.0 µM 93% | [7]; at 33.0 µM 84% | [7]; at 100.0 µM 97% | [8]; [17] 83% | [9]; at 33.0 µM 81% | [9]; at 100.0 µM 94%
inactive: [1]; at 11.0 µM 29% | [1]; at 33.0 µM 57% | [2]; [16] 9% | [2]; [17] 57% | [2]; at 50.0 µM 58.9% | [3]; at 1.2 µM -16% | [3]; at 3.7 µM 11% | [3]; at 11.0 µM -1% | [3]; at 33.0 µM 40% | [4]; [16] 4% | [4]; [17] 14% | [4]; at 50.0 µM 43.5% | [5]; at 1.2 µM 8% | [5]; at 3.7 µM 10% | [5]; [16] -21% | [5]; at 11.0 µM 18% | [5]; at 50.0 µM 55.6% | [6]; at 1.2 µM -17% | [6]; at 3.7 µM 2% | [6]; at 11.0 µM 11% | [6]; at 33.0 µM 68% | [7]; at 1.2 µM 0% | [7]; at 3.7 µM 0% | [7]; at 11.0 µM 13% | [8]; [16] -29% | [8]; at 50.0 µM 63.5% | [9]; at 1.2 µM 8% | [9]; at 3.7 µM 6% | [9]; at 11.0 µM 27%

C/C(=N\Sc1ccccc1)c1ccccc1O
inactive: [10]; at 1.2 µM 1% | [10]; at 3.7 µM 4% | [10]; at 11.0 µM 2% | [10]; at 33.0 µM 21% | [11]; at 1.2 µM -3% | [11]; at 3.7 µM -4% | [11]; at 11.0 µM -4% | [11]; at 33.0 µM 4% | [11]; at 100.0 µM 64% | [12]; at 1.2 µM 3% | [12]; at 3.7 µM 5% | [12]; at 11.0 µM 9% | [12]; at 33.0 µM 35% | [13]; at 1.2 µM -3% | [13]; at 3.7 µM -4% | [13]; [16] -144% | [13]; at 11.0 µM 7% | [13]; at 33.0 µM 16% | [14]; at 1.2 µM -1% | [14]; at 3.7 µM 2% | [14]; [16] -48% | [14]; at 11.0 µM -11% | [14]; at 33.0 µM -1% | [14]; [17] -4% | [14]; at 50.0 µM 51.5% | [14]; at 100.0 µM 62% | [1]; at 1.2 µM -4% | [1]; at 3.7 µM -9% | [1]; at 11.0 µM -5% | [1]; at 33.0 µM 9% | [1]; at 100.0 µM 63% | [2]; [16] -63% | [2]; [17] 49% | [2]; at 50.0 µM 33.5% | [3]; at 1.2 µM 2% | [3]; at 3.7 µM -1% | [3]; at 11.0 µM 2% | [3]; at 33.0 µM 1% | [3]; at 100.0 µM 39% | [4]; [16] -59% | [4]; [17] -38% | [4]; at 50.0 µM 11.5% | [5]; at 1.2 µM 0% | [5]; at 3.7 µM 2% | [5]; [16] -62% | [5]; at 11.0 µM -1% | [5]; at 33.0 µM 5% | [5]; [17] 55% | [5]; at 50.0 µM 49.2% | [5]; at 100.0 µM 53% | [6]; at 1.2 µM 1% | [6]; at 3.7 µM 2% | [6]; at 11.0 µM 1% | [6]; at 33.0 µM 0% | [6]; at 100.0 µM 62% | [7]; at 1.2 µM 2% | [7]; at 3.7 µM 3% | [7]; at 11.0 µM -2% | [7]; at 33.0 µM 13% | [15]; at 1.2 µM 1% | [15]; at 3.7 µM 4% | [15]; at 11.0 µM 10% | [15]; at 33.0 µM 35% | [8]; [16] -115% | [8]; [17] 59% | [9]; at 1.2 µM -2% | [9]; at 3.7 µM 0% | [9]; at 11.0 µM 4% | [9]; at 33.0 µM 21%
active: [10]; at 100.0 µM 85% | [12]; at 100.0 µM 91% | [13]; [17] 71% | [13]; at 50.0 µM 79% | [13]; at 100.0 µM 90% | [7]; at 100.0 µM 79% | [15]; at 100.0 µM 91% | [8]; at 50.0 µM 94.2% | [9]; at 100.0 µM 90%
